About 79,000 compounds went through this panel and 15% of them were active in at least one assay; those are over-represented in the sample as a whole. Values without a mark were called inactive. Active and inactive are the calls of the source. Rule as the data show it: active = growth inhibition above about 70%; inactive = the rest.
Columns and labels:
[1] = NCI Yeast Anticancer Drug Screen. Data for the rad50 strain (AID 155);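 also: 0% = growth of vehicle-only cultures of the same strain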; conditions: S. cerevisiae rad50 strain growth inhibition; at 50.0 µM; stronger effect = higher value
Outline: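 Genetically altered yeast (DNA repair pathway); compound treatment; growth inhibition vs vehicle ctrl.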

[2] = NCI Yeast Anticancer Drug Screen. Data for the mec2-1 strain (AID 157); conditions: S. cerevisiae mec2-1 strain, at 50.0 µM, stronger effect = higher value
Outline: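 Growth inhibition is read against vehicle-treated controls after compound exposure of the mec2-1 yeast strain, which is defective in DNA damage repair or cell cycle control.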

[3] = NCI Yeast Anticancer Drug Screen. Data for the sgs1 mgt1 strain (AID 161);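 also: 0% = growth of cultures given vehicle only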; conditions: S. cerevisiae sgs1 mgt1 strain, at 50.0 µM, stronger effect = higher value
Outline: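 Yeast cells carrying a defined DNA-repair defect were exposed to test compounds. Growth inhibition was measured relative to vehicle-treated controls.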

[4] = NCI Yeast Anticancer Drug Screen. Data for the cln2 rad14 strain (AID 165);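 also: 0% = growth equal to vehicle treated cultures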; conditions: S. cerevisiae cln2 rad14 strain, at 50.0 µM, stronger effect = higher value
Outline: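 Growth inhibition, relative to vehicle-treated controls, is the read-out. The test organism is a yeast strain with defined genetic alterations, cln2 rad14.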

[5] = NCI Yeast Anticancer Drug Screen. Data for the bub3 strain (AID 167); conditions: S. cerevisiae bub3 mutant strain, at 50.0 µM, stronger effect = higher value
Outline: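 Yeast carrying a defined mutation is treated with each compound, and growth is compared with that of vehicle-exposed cells to give inhibition.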

[6] = NCI Yeast Anticancer Drug Screen. Data for the mlh1 rad18 strain (AID 175); conditions: S. cerevisiae mlh1 rad18 strain growth inhibition; at 50.0 µM; stronger effect = higher value
Outline: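 Cells of a genetically altered yeast strain, deficient in DNA damage repair, were treated with compound. Their growth was then compared with that of vehicle-treated cultures to give inhibition.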

Row | Structure (SMILES) | growth inhibition [1] | growth inhibition [2] | growth inhibition [3] | growth inhibition [4] | growth inhibition [5] | growth inhibition [6]
1 | NC(N)=Nc1cccc2ccccc12 | -1.45% | 0.85% | -5.65% | -12.8% | -0.45% | -5.15%
2 | CCCCN(CCCC)CC(O)c1c2cccc(Cl)c2cc2c(Cl)cccc12 (stereo not drawn) | 98.9% (active) | 99.5% (active) | 78.6% (active) | 93.3% (active) | 98.8% (active) | 99.1% (active)
3 | CN1N(c2ccccc2)C(=O)C2=NC=C(C(=O)c3ccccc3)C(=N)C21C (stereo not drawn) | 6.2% | -1.6% | 22.1% | 19.9% | 7.7% | 16.8%
